Source: PubChem BioAssay (Tox21)
Several values for one entry are separate records, joined by “and”; a condition that tells them apart may be missing. Equal values may be shown once. Records with an inconclusive call do not appear. Where a structure was tested more than once in an assay, its records may differ in their call. Activity calls are given as the source filed them. Unless noted, calls come from the whole dose curve; as a rule, active = well fitted curve in the direction sought with a large enough effect in the repeat runs; inconclusive = weak or mixed curves; inactive = no such curve, though single readings can be large; an effect the other way counts as inactive or inconclusive.

Tests used:
[1] = biological target: Estrogen receptor beta (Homo sapiens) (UniProt Q92731); assay: qHTS assay to identify small molecule agonists of the estrogen receptor beta (ER-beta) signaling pathway (AID 1259377; active = well fitted activation curve with a large enough effect in the signal ratio in the repeat runs, not every such curve was filed as active; the % refers to the signal ratio)
Sequence of Estrogen receptor beta (Homo sapiens) (Q92731 whole entry, looked up, the tested form may be a part): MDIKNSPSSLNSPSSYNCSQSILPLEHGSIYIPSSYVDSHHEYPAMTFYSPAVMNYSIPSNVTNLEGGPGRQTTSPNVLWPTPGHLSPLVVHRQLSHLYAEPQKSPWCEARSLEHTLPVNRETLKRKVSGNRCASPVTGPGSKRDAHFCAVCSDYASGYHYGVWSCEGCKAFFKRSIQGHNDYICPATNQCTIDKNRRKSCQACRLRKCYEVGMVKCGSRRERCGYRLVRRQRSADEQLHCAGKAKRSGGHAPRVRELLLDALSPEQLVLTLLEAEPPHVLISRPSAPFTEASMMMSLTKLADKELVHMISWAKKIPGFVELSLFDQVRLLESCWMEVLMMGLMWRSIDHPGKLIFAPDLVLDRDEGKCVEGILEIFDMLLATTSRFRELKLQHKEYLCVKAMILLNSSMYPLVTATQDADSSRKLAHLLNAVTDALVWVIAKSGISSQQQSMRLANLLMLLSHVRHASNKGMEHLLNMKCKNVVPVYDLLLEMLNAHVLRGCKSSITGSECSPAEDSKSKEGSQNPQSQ
Procedure, shortened: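 Agonist mode cell assay in GripTite HEK293T cells expressing an ER-beta fusion that drives beta-lactamase from an Upstream Activator Sequence; 16 hr compound exposure at 37C, then 2 h LiveBLAzer B/G FRET substrate at room temperature, fluorescence read-out.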

[2] = biological target: Estrogen receptor beta (Homo sapiens) (UniProt Q92731); assay: qHTS assay to identify small molecule antagonists of the estrogen receptor beta (ER-beta) signaling pathway (AID 1259378; active = well fitted inhibition curve with a large enough effect in the signal ratio in the repeat runs, not every such curve was filed as active; the % refers to the signal ratio)
Procedure, shortened: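 ER-beta-UAS-bla HEK293T cells in 2% charcoal-stripped FBS medium treated with compound plus 1nM final 17-beta-estradiol for 16 hr at 37C. Beta-lactamase reporter read by FRET substrate fluorescence after 2 hours at room temperature.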

[3] = qHTS assay to identify small molecule agonists of the androgen receptor (AR) signaling pathway in the presence of an antagonist - cell viability counter screen (AID 1259379); note: nearly all actives have a fitted effect of over 25% in size; note: potency is the fitted concentration of half-maximal effect
Procedure, shortened: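 Counter screen for cell viability run in parallel with the AR agonist-mode luciferase assay. MDA-kb2 cells were co-treated with nilutamide (3.0uM final) and compounds, then incubated 16 hr at 37C, and CellTiter-Fluor fluorescence was measured.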

[4] = qHTS assay to identify small molecule agonists of the estrogen receptor beta (ER-beta) signaling pathway - cell viability counter screen (AID 1259380); note: nearly all actives have a fitted effect of over 30% in size
Procedure, shortened: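 In this qHTS counter screen, HEK293T cells carrying an ER-beta/UAS beta-lactamase reporter, grown in 2% charcoal-stripped FBS, received compound for 16 hr; ATP-based CellTiter-Glo luminescence was then read after 30 min at room temperature.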

[5] = qHTS assay to identify small molecule antagonists of the estrogen receptor beta (ER-beta) signaling pathway - cell viability counter screen (AID 1259382); note: series mostly up to about 92 µM; nearly all actives have a fitted effect of over 55% in size
Procedure, shortened: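 HEK293T ER-beta-UAS-bla, 2% charcoal-stripped FBS; compounds + 1nM E2 16 hr 37C; CellTiter-Glo luminescence, 30 min RT.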

[6] = qHTS assay to identify small molecule agonists or antagonists of the thyroid stimulating hormone receptor (TSHR) signaling pathway - wild type cell line counter screen (AID 1259384; calls by dose curve)
Procedure, shortened: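 Wild-type Hek293 cells, 800/well, 18 h at 37C, then compound with Ro20-1724 for 30 min RT. cAMP by HTRF (cAMP-d2/anti-cAMP cryptate), 1 h RT, fluorescence read. 15 concentrations, triplicates.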

[7] = biological target: Thyrotropin receptor (Homo sapiens) (UniProt P16473); assay: qHTS assay to identify small molecule antagonists of the thyroid stimulating hormone receptor (TSHR) signaling pathway (AID 1259385; calls by dose curve; note: nearly all actives have a fitted effect of over 20% in size)
Sequence of Thyrotropin receptor (Homo sapiens) (P16473 whole entry, looked up): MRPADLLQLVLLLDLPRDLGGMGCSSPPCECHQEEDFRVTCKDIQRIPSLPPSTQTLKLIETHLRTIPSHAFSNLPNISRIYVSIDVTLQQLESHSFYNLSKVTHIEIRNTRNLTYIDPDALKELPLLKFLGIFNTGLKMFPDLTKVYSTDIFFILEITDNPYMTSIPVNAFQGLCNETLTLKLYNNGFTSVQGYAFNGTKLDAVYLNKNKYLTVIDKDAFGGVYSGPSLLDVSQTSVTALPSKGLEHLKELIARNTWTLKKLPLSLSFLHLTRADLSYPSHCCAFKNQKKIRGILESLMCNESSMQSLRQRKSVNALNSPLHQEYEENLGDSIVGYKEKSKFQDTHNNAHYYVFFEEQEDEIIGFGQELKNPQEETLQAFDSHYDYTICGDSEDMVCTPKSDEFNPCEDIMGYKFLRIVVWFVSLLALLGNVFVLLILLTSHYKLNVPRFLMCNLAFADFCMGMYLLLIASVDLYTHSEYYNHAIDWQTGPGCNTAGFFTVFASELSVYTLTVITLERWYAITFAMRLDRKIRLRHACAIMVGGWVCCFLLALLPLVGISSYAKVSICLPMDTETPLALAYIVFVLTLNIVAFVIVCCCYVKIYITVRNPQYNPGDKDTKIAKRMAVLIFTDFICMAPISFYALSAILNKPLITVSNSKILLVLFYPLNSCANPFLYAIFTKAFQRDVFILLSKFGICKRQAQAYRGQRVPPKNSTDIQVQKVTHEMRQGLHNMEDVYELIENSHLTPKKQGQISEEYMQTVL
Procedure, shortened: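 TSHR-HEK293 cells (800/well) plated 18 h, then compounds with Ro20-1724 and TSH at 1.5 ng/mL final, 30 min at room temperature. cAMP quantified by HTRF (cAMP-d2/anti-cAMP-cryptate, 1 h); 15 concentrations in triplicate.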

[8] = qHTS assay to identify small molecule agonists of the estrogen receptor alpha (ER-alpha) signaling pathway in the presence of an antagonist - cell viability counter screen (AID 1259386);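 note: cells exposed to compounds for 22 h at 37 °C before the viability read; nearly all actives have a fitted effect of over 30% in size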; note: potency is the fitted concentration of half-maximal effect
Procedure, shortened: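 Steps: 5-day stripped-FBS culture; seed and incubate 24hr; add ICI-182,780 (10.0nM final); pin 15-point compound titration; incubate 22hr at 37C; add CellTiter-Fluor at 21hr; read fluorescence.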

[9] = biological target: Progesterone receptor (Homo sapiens) (UniProt P06401); assay: qHTS assay to identify small molecule agonists of the progesterone receptor (PR) signaling pathway (AID 1346784; calls by dose curve; note: nearly all actives have a fitted effect of over 30% in size; note: potency is the fitted concentration of half-maximal effect)
Sequence of Progesterone receptor (Homo sapiens) (P06401 whole entry, looked up): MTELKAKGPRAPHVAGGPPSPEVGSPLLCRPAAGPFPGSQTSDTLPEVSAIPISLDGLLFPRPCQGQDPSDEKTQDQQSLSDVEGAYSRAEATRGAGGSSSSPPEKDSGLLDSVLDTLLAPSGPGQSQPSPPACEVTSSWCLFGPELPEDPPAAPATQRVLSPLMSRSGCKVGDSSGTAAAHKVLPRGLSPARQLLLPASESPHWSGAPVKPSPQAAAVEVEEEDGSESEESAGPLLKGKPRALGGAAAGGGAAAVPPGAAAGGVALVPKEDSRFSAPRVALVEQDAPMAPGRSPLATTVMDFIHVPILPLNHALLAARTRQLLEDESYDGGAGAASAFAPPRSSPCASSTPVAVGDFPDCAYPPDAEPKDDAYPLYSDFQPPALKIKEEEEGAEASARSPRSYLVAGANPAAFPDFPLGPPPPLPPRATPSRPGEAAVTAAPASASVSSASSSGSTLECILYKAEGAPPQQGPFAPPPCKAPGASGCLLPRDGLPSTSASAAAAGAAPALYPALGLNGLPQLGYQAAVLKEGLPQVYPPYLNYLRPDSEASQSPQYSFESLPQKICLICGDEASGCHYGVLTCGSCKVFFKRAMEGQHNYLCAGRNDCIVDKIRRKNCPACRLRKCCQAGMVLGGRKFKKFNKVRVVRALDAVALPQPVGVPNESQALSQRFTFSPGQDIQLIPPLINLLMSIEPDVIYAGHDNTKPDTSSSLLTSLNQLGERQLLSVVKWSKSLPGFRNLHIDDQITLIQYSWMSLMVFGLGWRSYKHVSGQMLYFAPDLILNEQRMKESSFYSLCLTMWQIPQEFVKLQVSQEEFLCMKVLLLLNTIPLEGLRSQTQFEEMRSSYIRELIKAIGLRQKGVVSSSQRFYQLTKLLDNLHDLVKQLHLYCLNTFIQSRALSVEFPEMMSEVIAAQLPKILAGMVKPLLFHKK
Procedure, shortened: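 Cells (PR-UAS-bla HEK 293T, GripTite) were plated in assay medium containing 2% charcoal-stripped FBS and incubated 6 hr. Test compounds in DMSO were added for 16 hr at 37C. FRET substrate was then loaded for 2 hr at room temperature before fluorescence reading.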

[10] = biological target: Progesterone receptor (Homo sapiens) (UniProt P06401); assay: qHTS assay to identify small molecule antagonists of the progesterone receptor (PR) signaling pathway (AID 1346795; active = well fitted inhibition curve with a large enough effect in the signal ratio in the repeat runs, not every such curve was filed as active; the % refers to the signal ratio; note: potency is the fitted concentration of half-maximal effect)
Procedure, shortened: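 Antagonist mode: compounds tested against 1 nM (final) promegestone stimulation in HEK293T cells expressing PR-UAS-bla reporter, 16 hr at 37C, 5% CO2; beta-lactamase activity detected via B/G FRET substrate after 2 hr at room temperature.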

[11] = qHTS assay to identify small molecule antagonists of the progesterone receptor (PR) signaling pathway - cell viability counter screen (AID 1346798); note: nearly all actives have a fitted effect of over 50% in size; note: potency is the fitted concentration of half-maximal effect
Procedure, shortened: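 Counter screen for cytotoxicity: viability of PR-UAS-bla HEK293T cells was measured with CellTiter-Glo luminescence following 16 hr compound exposure in the presence of R5020.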

[12] = qHTS assay to identify small molecule agonists of the progesterone receptor (PR) signaling pathway - cell viability counter screen (AID 1346799; calls by dose curve; note: nearly all actives have a fitted effect of over 45% in size)
Procedure, shortened: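 Cells (PR-UAS-bla HEK293T) are plated at 3,000/well in 2% charcoal-stripped FBS medium, rested 6 hr, dosed and incubated 16 hr at 37C. CellTiter-Glo is then added and luminescence measured after 30 min at room temperature.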

[13] = qHTS assay to identify small molecule antagonists of the TGF-beta/Smad signaling pathway - cell viability counter screen (AID 1346824); note: nearly all actives have a fitted effect of over 50% in size
Procedure, shortened: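 SBE-bla HEK 293T cells, incubated overnight, then compound plus 0.25 ng/mL TGF-beta1 (stock added) for 5 hr at 37 C. Viability was read in the same wells by CellTiter-Glo luminescence after 30 min at room temperature.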

[14] = qHTS assay to identify small molecule agonists of the TGF-beta/Smad signaling pathway - cell viability counter screen (AID 1346829); note: top concentration of the series differs between compounds; nearly all actives have a fitted effect of over 45% in size
Procedure, shortened: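 Compound-treated SBE-bla HEK 293T cells (5 hr, 37 C) were assessed for viability with CellTiter-Glo in parallel with the reporter read.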

[15] = qHTS assay to identify small molecule agonists of the TGF-beta/Smad signaling pathway (AID 1346859; active = well fitted activation curve with a large enough effect in the signal ratio in the repeat runs, not every such curve was filed as active; the % refers to the signal ratio; note: series mostly up to about 77 µM)
Procedure, shortened: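 Reporter line: HEK 293T with stably integrated SBE-controlled beta-lactamase. Compound exposure lasts 5 hr at 37 C and 5% CO2; substrate loading follows for 2 hr at room temperature, with emission read at 460 and 530 nm.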

[16] = biological target: Thyrotropin-releasing hormone receptor (Homo sapiens) (UniProt P34981); assay: qHTS assay to identify small molecule antagonists of the thyrotropin-releasing hormone receptor (TRHR) signaling pathway (AID 1346877; active = well fitted inhibition curve with a large enough effect in the repeat runs, not every such curve was filed as active; note: series mostly up to about 51 µM)
Sequence of Thyrotropin-releasing hormone receptor (Homo sapiens) (P34981 whole entry, looked up): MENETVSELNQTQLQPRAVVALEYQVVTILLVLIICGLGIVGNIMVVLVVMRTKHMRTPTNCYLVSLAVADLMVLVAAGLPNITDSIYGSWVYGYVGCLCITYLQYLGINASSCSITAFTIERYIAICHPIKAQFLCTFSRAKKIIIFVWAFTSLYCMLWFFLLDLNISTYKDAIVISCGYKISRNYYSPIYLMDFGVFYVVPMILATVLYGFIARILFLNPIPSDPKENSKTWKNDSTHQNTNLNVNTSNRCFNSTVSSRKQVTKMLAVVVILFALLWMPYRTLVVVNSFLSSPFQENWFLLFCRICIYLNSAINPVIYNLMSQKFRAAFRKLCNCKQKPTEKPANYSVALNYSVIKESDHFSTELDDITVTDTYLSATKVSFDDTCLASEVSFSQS
Procedure, shortened: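 Human TRHR in HEK293 cells; inhibition of the intracellular calcium rise triggered by 1 nM TRH was followed by fluorescence over 3 min. Compounds were run at 15 concentrations, three replicates each.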

[17] = biological target: Thyrotropin-releasing hormone receptor (Homo sapiens) (UniProt P34981); assay: qHTS assay to identify small molecule agonists of the thyrotropin-releasing hormone receptor (TRHR) signaling pathway (AID 1346891; calls by dose curve;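 note: HEK293 cells expressing TRHR with calcium dye readout; series mostly up to about 58 µM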)
Procedure, shortened: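 Cells: TRHR-Hek293, seeded and incubated 18 h. Dye loading: 2 h at 37 °C. Compound added from DMSO stock by pin tool. Read-out: kinetic calcium fluorescence over 3 min.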

[18] = Human pregnane X receptor (PXR) small molecule agonists, qHTS cell viability counter screen (AID 1346977); note: nearly all actives have a fitted effect of over 50% in size; note: potency is the fitted concentration of half-maximal effect
Procedure, shortened: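 Cytotoxicity counter screen run in the same wells as the PXR luciferase assay, using PXR-Luc HepG2 cells in charcoal-stripped serum medium. Viability: CellTiter-Fluor fluorescence after 24hr compound treatment.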

[19] = biological target: Estrogen receptor (Homo sapiens) (UniProt P03372); assay: qHTS assay to identify small molecule agonists of the estrogen receptor alpha (ER-alpha) signaling pathway in the presence of an antagonist (AID 1259383; calls by dose curve; note: top concentration of the series differs between compounds; nearly all actives have a fitted effect of over 15% in size)
Sequence of Estrogen receptor (Homo sapiens) (P03372 whole entry, looked up): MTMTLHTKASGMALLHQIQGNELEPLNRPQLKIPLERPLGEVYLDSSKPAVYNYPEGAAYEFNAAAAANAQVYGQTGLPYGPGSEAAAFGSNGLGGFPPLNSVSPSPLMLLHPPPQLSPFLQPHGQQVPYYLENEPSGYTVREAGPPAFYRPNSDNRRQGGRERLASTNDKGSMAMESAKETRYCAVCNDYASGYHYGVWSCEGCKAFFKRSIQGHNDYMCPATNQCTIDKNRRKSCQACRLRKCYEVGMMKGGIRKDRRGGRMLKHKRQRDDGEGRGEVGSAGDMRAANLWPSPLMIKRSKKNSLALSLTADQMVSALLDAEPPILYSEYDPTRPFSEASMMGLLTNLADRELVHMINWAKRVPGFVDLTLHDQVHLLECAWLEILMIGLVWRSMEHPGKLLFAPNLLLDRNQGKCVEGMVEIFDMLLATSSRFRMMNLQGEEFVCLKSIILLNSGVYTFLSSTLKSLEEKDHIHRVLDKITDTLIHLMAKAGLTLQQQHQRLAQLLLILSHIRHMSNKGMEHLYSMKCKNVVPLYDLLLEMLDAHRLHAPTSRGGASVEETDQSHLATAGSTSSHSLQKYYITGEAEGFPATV
Procedure, shortened: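 ER-alpha agonism measured under antagonist challenge: 10.0nM ICI-182,780 (final) plus compound, 15 concentrations, 22hr, VM7Luc4E2 ERE-luciferase cells. Read by luminescence.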

[20] = biological target: Androgen receptor (Homo sapiens) (UniProt P10275); assay: qHTS assay to identify small molecule agonists of the androgen receptor (AR) signaling pathway in the presence of an antagonist (AID 1259381; calls by dose curve; note: nearly all actives have a fitted effect of over 15% in size)
Sequence of Androgen receptor (Homo sapiens) (P10275 whole entry, looked up): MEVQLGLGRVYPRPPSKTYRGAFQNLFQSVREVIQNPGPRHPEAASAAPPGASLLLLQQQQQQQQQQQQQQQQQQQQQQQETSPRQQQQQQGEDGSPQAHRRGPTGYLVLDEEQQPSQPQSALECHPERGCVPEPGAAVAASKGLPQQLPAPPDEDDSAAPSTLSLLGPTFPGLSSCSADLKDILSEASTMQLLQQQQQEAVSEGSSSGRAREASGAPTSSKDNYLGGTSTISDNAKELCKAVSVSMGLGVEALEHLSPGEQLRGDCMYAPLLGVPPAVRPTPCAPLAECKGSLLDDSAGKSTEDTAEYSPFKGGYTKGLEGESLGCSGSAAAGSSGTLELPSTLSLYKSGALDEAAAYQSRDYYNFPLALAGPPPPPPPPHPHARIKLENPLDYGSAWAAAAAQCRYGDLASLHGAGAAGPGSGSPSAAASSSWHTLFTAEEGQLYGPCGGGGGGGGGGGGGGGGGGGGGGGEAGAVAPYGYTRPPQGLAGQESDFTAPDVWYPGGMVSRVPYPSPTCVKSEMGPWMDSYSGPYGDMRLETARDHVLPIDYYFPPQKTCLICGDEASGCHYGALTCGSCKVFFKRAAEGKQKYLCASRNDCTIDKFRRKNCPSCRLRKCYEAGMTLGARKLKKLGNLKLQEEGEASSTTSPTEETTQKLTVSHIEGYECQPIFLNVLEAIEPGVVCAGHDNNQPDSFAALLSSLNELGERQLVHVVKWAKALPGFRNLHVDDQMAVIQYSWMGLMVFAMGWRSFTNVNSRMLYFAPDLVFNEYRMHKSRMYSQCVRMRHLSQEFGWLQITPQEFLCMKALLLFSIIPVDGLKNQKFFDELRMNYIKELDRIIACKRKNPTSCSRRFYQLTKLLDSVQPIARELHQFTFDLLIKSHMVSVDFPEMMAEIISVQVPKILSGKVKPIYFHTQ
Procedure, shortened: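 AR antagonist background: nilutamide 3.0uM final. Cell line: MDA-kb2, MMTV-driven luciferase, responsive to both AR and GR. Exposure 16hr, 37C, no CO2; ONE-Glo luminescence.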

Measured: Potency

CCNCC
not listed: [19] | [20]
inactive: all other assays above

COc1ccc(O)c(C(C)(C)C)c1
not listed: [9] | [16] | [17] | [19] | [20]
inactive: all other assays above

CC(C)=CC1C(C(=O)OCc2cccc(Oc3ccccc3)c2)C1(C)C (stereo not drawn)
not listed: [19] | [20]
inactive: all other assays above

O=NN1CCOCC1
not listed: [2] | [20]
inactive: all other assays above

CCCCCCCCCCCCCl
not listed: [20]
inactive: all other assays above

S=c1[nH]c2ccccc2[nH]1
50.1 µM (active) and inactive: [18]
active: [10] 30.7 µM | [11] 24.4 µM
not listed: [19]
inactive: all other assays above

CN(C)P(=O)(N(C)C)N(C)C
not listed: [19] | [20]
inactive: all other assays above

COP(=S)(OC)Oc1ccc(Sc2ccc(OP(=S)(OC)OC)cc2)cc1
54.5 µM (active) and inactive: [10]
not listed: [2]
inactive: all other assays above

N#Cc1cccnc1
not listed: [20]
inactive: all other assays above

CCOP(=O)(OCC)OCC
not listed: [19] | [20]
inactive: all other assays above

N#Cc1nn(-c2c(Cl)cc(C(F)(F)F)cc2Cl)c(N)c1S(=O)C(F)(F)F (stereo not drawn)
61.5 µM (active) and inactive: [3]
active: [8] 21.8 µM and 29.8 µM | [18] 19.4 µM and 29.8 µM
not listed: [2] | [10] | [11]
inactive: all other assays above

ClCc1ccccn1
not listed: [20]
inactive: all other assays above

N#CC(c1ccccc1)c1ccccc1
not listed: [19] | [20]
inactive: all other assays above

CC(O)CN(CC(C)O)CC(C)O (stereo not drawn)
not listed: [19] | [20]
inactive: all other assays above

c1ccc2c(c1)Nc1ccccc1S2
1.54 µM (active) and inactive: [9]
not listed: [6] | [7] | [10] | [19] | [20]
inactive: all other assays above
